Screening data deposited in PubChem BioAssay by The Scripps Research Institute Molecular Screening Center.
This is a sample that favours compounds with a hit; in the whole collection about 2.3% have one here.
CHO-K1 Ca antag – nonselective inhibitor or artifact in parental CHO-K1 cells. ATP-induced calcium, Fluo-8 fluorescence. inhibition, % at 3 µM. hit rate 0.6% among 360,000. AID 602250;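 active = inhibition above a per-plate cutoff, the plate's mean sample inhibition plus 3 SD, cut at about 24% in these data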
CHRM1 PAM – human M1 muscarinic receptor positive allosteric modulators, primary screen, CHO-K1 cells, Fluo-8 calcium fluorescence, 1536-well. Muscarinic acetylcholine receptor M1 (Homo sapiens), P11229. hit rate 0.088% among 360,000. CHO-K1 hM1, ACh EC20; 0% = ACh EC20, 100% = maximal ACh. activation, % at 3 µM; in the data active = activation above about 19%, passing the limit was not always enough
Target sequence (P11229 whole entry, looked up): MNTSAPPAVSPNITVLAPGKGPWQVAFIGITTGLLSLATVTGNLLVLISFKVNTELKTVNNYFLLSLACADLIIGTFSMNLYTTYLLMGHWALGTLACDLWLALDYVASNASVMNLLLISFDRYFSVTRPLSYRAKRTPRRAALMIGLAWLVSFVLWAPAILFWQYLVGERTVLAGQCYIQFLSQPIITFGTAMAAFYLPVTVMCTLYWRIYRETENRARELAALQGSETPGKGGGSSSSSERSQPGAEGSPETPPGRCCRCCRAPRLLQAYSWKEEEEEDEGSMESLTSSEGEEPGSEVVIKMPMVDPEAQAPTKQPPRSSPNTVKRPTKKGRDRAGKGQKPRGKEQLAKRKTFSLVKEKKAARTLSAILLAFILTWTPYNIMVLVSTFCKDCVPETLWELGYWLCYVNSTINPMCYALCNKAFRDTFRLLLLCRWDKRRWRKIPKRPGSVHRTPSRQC
CHRM1 agonist – human M1 muscarinic receptor agonists, primary screen, Fluo-8 calcium fluorescence, CHO-K1 cells, HTS; Muscarinic acetylcholine receptor M1 (Homo sapiens), P11229; CHO-K1 hM1, agonist mode; 0% DMSO, 100% acetylcholine EC100; activation, % at 3 µM; hit rate 0.33% among 360,000;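 active = activation above the run's mean compound activation plus 3 SD, cut at about 16% in these data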;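 also: peak over basal fluorescence ratio within a 140 s kinetic read after compound addition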
M1 antag – human M1 muscarinic receptor antagonists, primary screen, CHO-K1 cells, Fluo-8 calcium fluorescence, 1536-well. CHO-K1 hM1, ACh EC80 antagonist. inhibition, % at 3 µM. hit rate 1.3% among 360,000. AID 588852, 2011;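 active = percent inhibition above its own plate's cutoff, namely the mean of that plate's compound wells plus 3 SD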;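 also: peak over basal fluorescence ratio during 140 s after agonist addition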
M1 PAM parental – nonselective calcium activators in parental CHO-K1 cells, primary screen, counter-screen for M1 PAM project, cell-based, Fluo-8 calcium fluorescence, full deck, 1536-well; ATP EC20; 0% at ATP EC20, 100% at ATP max; activation, % at 3 µM; hit rate 0.02% among 360,000; AID 602247, 2012;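 active = activation above the run cutoff, the mean activation of all test compounds plus 3 SD, cut at about 40% in these data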;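 also: peak over basal fluorescence ratio in a 140 s read after ATP addition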
CHO-K1 Ca ag – counter-screen for M1 agonists: effect in parental CHO-K1 cells; hit rate 0.48% among 360,000; AID 602248, 2012; Fluo-8 calcium fluorescence; scaled to maximal ATP response, vehicle zero; activation, % at 3 µM; in the data active = activation above about 15%;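 also: untransfected CHO-K1 host cells lacking M1 receptor as counterscreen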
Of the large screens only hits and unclear results are named; the others gave an inactive call.

NC(=O)C1(Nc2ccc(C(=O)O)cc2)CCCC1	none
CC(=O)Nc1ccc(NC(=O)Nc2cccc(Cl)c2)cc1	none
Cc1nc(SCC(=O)NC2CCS(=O)(=O)C2)c2c3c(sc2n1)CCC3 (centres undefined)	none
O=C(N/N=C/c1ccccc1C(=O)O)C(=O)N1CCCCC1	CHO-K1 Ca ag 19
O=C(COc1ccc2ccc(=O)oc2c1)Nc1cccc(S(=O)(=O)N2CCCCC2)c1	CHO-K1 Ca ag 17
CC1CCCC(NC(=O)CN2C(=O)NC(c3ccccc3)(c3ccccc3)C2=O)C1C (centres undefined)	none
CC(C)(C)OC(=O)CNC(=O)c1[nH]cnc1C(=O)NCCCCCNC(=O)OC(C)(C)C	CHO-K1 Ca ag 16.6
Cc1onc(-c2ccccc2)c1C(=O)Nc1ccc(-c2nnc3n2CCCCC3)cc1	none
O=C(NNC(=S)NC(=O)c1ccccc1Cl)c1cccc([N+](=O)[O-])c1	CHRM1 agonist 19
O=C(N/N=C/c1cccc2ccccc12)c1cccnc1	none
CN(C)S(=O)(=O)c1cccc(C(=O)NCC(=O)NC2CCN(Cc3ccccc3)CC2)c1	M1 antag 34
Cc1ccc(S(=O)(=O)n2cnc3cc([N+](=O)[O-])ccc32)cc1C	none
CCOC(=O)C(Cc1ccc(NC(=O)/C(=C/c2ccc(OC(C)=O)cc2)NC(C)=O)cc1)N1C(=O)c2ccccc2C1=O (centres undefined)	M1 antag 27
COc1ccc(CCNC(=O)C(=O)c2cn(CC(=O)N3CCCC3)c3ccccc23)cc1	none
CC(C)(C)OC(=O)NCCCCCNC(=O)c1nc[nH]c1C(=O)NCC(=O)OCc1ccccc1	M1 antag 39
COc1ccccc1C(CNC(=O)CN1C(=O)NC(C)(c2ccc3ccccc3c2)C1=O)N1CCCC1 (centres undefined)	M1 antag 65
Nc1nonc1-n1nnc(C(=O)N/N=C/c2cccs2)c1-c1ccc2c(c1)OCO2	CHRM1 agonist 43, CHO-K1 Ca ag 42
Fc1ccc(N2CCN(Cc3cn[nH]c3-c3ccccc3)CC2)cc1	none
[O-]/C(=C(\C(=S)Nc1cccc2ccccc12)[n+]1ccccc1)c1ccc(Cl)s1	none
CC/C(=N\NC(=O)CSCc1ccccc1Cl)c1ccc2c(c1)OCCO2	none
Cc1ccc(-c2c(C(=O)N/N=C/c3cccs3)nnn2-c2nonc2N)cc1	CHRM1 agonist 18
CC(C)NC(=O)c1ccc(CN2CCC(Cc3ccccc3)CC2)cc1	M1 antag 84.4
Cc1csc(C(C)N(C)C(=O)c2ccc(OC3CCN(Cc4ccccn4)CC3)cc2)n1 (centres undefined)	none
OCCC1CN(C/C(Cl)=C/c2ccccc2)CCN1C1CCCC1 (centres undefined)	M1 antag 22
COc1cccc(OC)c1C(=O)NCCOc1cc(C)cc(C)c1	CHO-K1 Ca ag 15.5
Cc1cccc(C)c1Nc1nc2ccccc2o1	CHO-K1 Ca antag 25.1
COc1ccc2oc(C(=O)OCC(=O)NC3(C#N)CCCC3)c(C)c2c1	none
Cc1ccc(OCc2cc(C(=O)N3CCC(Oc4cccnc4)CC3)no2)cc1C	CHO-K1 Ca antag 25, CHO-K1 Ca ag 16
O=C(NN1C(=O)C2C(c3ccccc3)C=CC(c3ccccc3)C2C1=O)c1cccc(Br)c1 (centres undefined)	M1 antag 81
COc1ccccc1NC(=O)c1ccc(-n2ccnc2)c([N+](=O)[O-])c1	none
O=C(CSc1nnc(N2CCCC2)n1-c1ccccc1Cl)N1CCN(c2ccccn2)CC1	none
Cc1ccc(C)c(NC(=S)/C(=C(\[O-])c2ccc(Cl)s2)[n+]2ccccc2)c1	M1 antag 23.0
CC(C)(C)c1ccc(S(=O)(=O)NNC(=O)C2CCN(Cc3cccc(F)c3)CC2)cc1	CHO-K1 Ca ag 22.8
Cc1cccc(CC2CC(=O)N(c3ccc(C)cc3Br)C2=O)c1 (centres undefined)	none
CC(=O)c1ccc(S(=O)(=O)Nc2ccc(C(=O)NCC(c3cccs3)N3CCOCC3)cc2)cc1 (centres undefined)	none
O=C(Nc1ccc2c(c1)OCO2)c1ccc2sc([C@H]3C[C@H](O)[C@@H](CO)O3)nc2c1	CHRM1 PAM 28.5
O=C1CC(c2cccs2)CC2=C1C(c1ccccc1)n1ncnc1N2 (centres undefined)	none
CCOc1cc(N2CCOCC2)c(OCC)cc1NC(=O)COC(=O)c1cc(C)oc1C	CHO-K1 Ca antag 25
Cc1nc2c(s1)sc1ccccc12	CHO-K1 Ca antag 24.4
COc1ccc(/C=N/NC(=O)c2ccc(CN3c4cccc5cccc(c45)S3(=O)=O)cc2)cc1	CHRM1 agonist 16.2
Cc1cccc(NC(=O)C2CCCN2/C=C/C(=O)C(F)(F)F)c1C (centres undefined)	none
COc1ccccc1CN(C)C(=O)c1cc(-c2cccs2)nc2ccccc12	M1 antag 27
Cc1ccc(S(=O)(=O)N(C)CC(=O)Nc2nc3ccccc3s2)cc1	CHO-K1 Ca antag 24
CCOc1ccc(C2C(C#N)=C(N)Oc3cc(C)n(Cc4ccco4)c(=O)c32)cc1OC (centres undefined)	none
COc1ccc2c(c1OC)C(=O)OC2N1C(=O)CC[C@H]1C(=O)Nc1ccc2c(c1)OCO2 (some centres undefined)	none
OCCC1CN(Cc2ccsc2)CCN1C1CCCC1 (centres undefined)	M1 antag 43
Fc1ccc(-n2cc(-c3ccccc3)c3c(N4CCOCC4)ncnc32)cc1	M1 antag 33
CCc1ccccc1OC[C@@H](O)CN[C@H]1CCCc2ccccc21	CHO-K1 Ca antag 25
O=C(OCC(=O)N1CCc2ccccc21)[C@@H]1CC(O)CN1S(=O)(=O)c1ccccc1[N+](=O)[O-] (some centres undefined)	none
Cc1ccc(S(=O)(=O)CC2CSc3nc4ccccc4n32)cc1 (centres undefined)	CHO-K1 Ca antag 28
COc1ccc(Cl)cc1C(=O)NCCN(C)C	none
C[C@H](CO)N1C[C@H](C)[C@@H](CN(C)C(=O)c2ccc3ccn(C)c3c2)OCc2cn(nn2)CCCC1=O	none
C[C@@H](CN1C2=NC[C@H](Cc3ccccc3)N2C[C@H]1Cc1ccc(O)cc1)NC(=O)CCC1CCCCC1	M1 antag 40
NC(=O)C1=CC2C3C=CC2(O)C(=O)OC3O1 (centres undefined)	none
CCCCn1c(N)c(N(Cc2ccccc2OC)C(=O)c2c(CC)noc2C)c(=O)[nH]c1=O	none
Cc1ccc(NC(=O)CN2C(=O)NC(Cc3ccccc3)C2=O)cc1Cl (centres undefined)	none
COc1ccc(-c2n(CC(=O)OC3CC(C)CCC3C(C)C)c3ccccc3[n+]2C)cc1 (centres undefined)	CHO-K1 Ca antag 24, M1 antag 28
Cc1cccc(C(=O)NC(C(=O)Nc2cccc(S(=O)(=O)N3CCCC3)c2)C(C)C)c1 (centres undefined)	none
